Rv3671c inh: Rv3671c serine protease inhibitors, primary screen, biochemical, fluorescence polarization, M. tuberculosis H37Rv; inhibition, % at 5.96 µM; 320,000 tested, 0.048% active; in the data active = inhibition above about 38%;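 also: extracellular domain of Rv3671c used as enzyme; 0% = enzyme with DMSO and 100% = no enzyme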
Mtb bLac sens: beta-lactam sensitization of Mtb H37Rv, H37Rv; M. tuberculosis H37Rv growth with meropenem, percent inhibition; inhibition, % at 25 µM; 330,000 tested, 0.27% active; AID 434955, 2010; call rule not given here;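 also: growth measured after seven days incubation then overnight dye step; 0% = bacteria only wells and 100% = bacteria with antibiotic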
RecA intein inh: Mtb RecA intein splicing inhibitors, primary screen, biochemical, fluorescence, HTS. Protein RecA (Mycobacterium tuberculosis (strain ATCC 25618 / H37Rv)), P9WHJ3. cell-free RecA intein splicing. inhibition, % (test concentration not listed). 290,000 tested, 0.75% active. AID 2221, 2009; in the data active = inhibition above about 30%; inconclusive = no clear call, values can overlap the other calls;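 also: 0% = vehicle wells and 100% = reference inhibitor control wells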
Target sequence (P9WHJ3 whole entry, looked up): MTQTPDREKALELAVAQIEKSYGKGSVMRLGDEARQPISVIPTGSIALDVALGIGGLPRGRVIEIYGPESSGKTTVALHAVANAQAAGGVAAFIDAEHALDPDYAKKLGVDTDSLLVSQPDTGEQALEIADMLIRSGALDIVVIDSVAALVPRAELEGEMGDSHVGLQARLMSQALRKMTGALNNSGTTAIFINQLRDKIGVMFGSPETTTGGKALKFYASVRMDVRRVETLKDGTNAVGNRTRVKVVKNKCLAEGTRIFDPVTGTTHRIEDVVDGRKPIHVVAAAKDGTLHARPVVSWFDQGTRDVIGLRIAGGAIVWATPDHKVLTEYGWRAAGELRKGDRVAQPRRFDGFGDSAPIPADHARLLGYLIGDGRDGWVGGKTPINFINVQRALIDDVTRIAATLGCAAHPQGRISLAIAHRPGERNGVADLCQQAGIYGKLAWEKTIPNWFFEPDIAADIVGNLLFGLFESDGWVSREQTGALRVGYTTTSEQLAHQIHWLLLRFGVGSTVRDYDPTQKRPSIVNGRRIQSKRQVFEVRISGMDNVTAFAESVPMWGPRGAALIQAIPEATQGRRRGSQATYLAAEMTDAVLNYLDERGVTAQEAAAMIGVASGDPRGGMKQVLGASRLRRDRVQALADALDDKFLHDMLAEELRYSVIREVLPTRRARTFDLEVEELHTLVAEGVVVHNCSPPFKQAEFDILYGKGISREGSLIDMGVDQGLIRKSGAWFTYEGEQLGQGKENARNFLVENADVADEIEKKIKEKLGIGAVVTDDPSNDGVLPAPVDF
FBA Mtb inh: Mtb FBA enzyme inhibitors, primary screen, biochemical, fluorescence, strain H37Rv; purified M. tuberculosis FBA, fluorescence read-out; inhibition, % at 1 µM; 360,000 tested, 2.3% active; AID 588726, 2011;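 also: 0% = vehicle and 100% = reference inhibitor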
GDH-TPI counter-1: GDH-TPI coupling enzyme inhibitors, primary screen, artefact control for M. tuberculosis FBA inhibitor project, biochemical, absorbance, full deck | 360,000 tested, 1.2% active | AID 588335, 2011 | inhibition, % at 4.8 µM | GDH-TPI coupled enzyme counterscreen, NADH absorbance; in the data active = inhibition above about 30%;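 also: 0% = DMSO wells and 100% = wells lacking the enzyme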
Mtb UGM inh: M. tuberculosis UGM enzyme inhibitors, primary screen, biochemical, fluorescence polarization, single point; purified UGM, fluorescence polarization probe displacement; inhibition, % at 10 µM; 320,000 tested, 0.06% active; UDP-galactopyranose mutase (Mycobacterium tuberculosis (strain ATCC 25618 / H37Rv)), …; AID 504406, 2011; in the data active = inhibition above about 10%, passing the limit was not always enough; inconclusive = no clear call, values can overlap the other calls
Mtb FBA inh conf: M. tuberculosis aldolase blockers, biochemical, fluorescence, strain H37Rv, confirmation; shares compounds with FBA Mtb inh; purified M. tuberculosis FBA, fluorescence read-out; inhibition, % at 1 µM; 5,600 tested, 78% active;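 also: 0% = vehicle wells and 100% = reference inhibitor wells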
GDH-TPI counter-2: GDH-TPI coupling enzyme inhibitors, artefact control for M. tuberculosis FBA inhibitor project, biochemical, fluorescence, high throughput; 5,600 tested, 81% active; shares compounds with FBA Mtb inh; GDH-TPI coupled enzyme counterscreen; inhibition, % at 1 µM; in the data active = inhibition above about 10%
GDH-TPI DR: GDH-TPI coupling enzyme inhibitors, dose response, artefact control for M. tuberculosis FBA inhibitor project, biochemical, fluorescence, IC50 | 170 tested, 79% active | GDH-TPI coupled enzyme assay, artifact counterscreen | IC50, µM | shares compounds with FBA Mtb inh | AID 652145, 2013; call rule not given here
Starred values were filed as active, the others as inactive; ? = inconclusive; . = no result shown; + = active, no number. The list is not random: actives were taken first. Their share in the collection is about 4%. Rule as the data show it, unless noted: active = inhibition above about 27%; inactive = the rest.

SMILES	Rv3671c inh	Mtb bLac sens	RecA intein inh	FBA Mtb inh	GDH-TPI counter-1	Mtb UGM inh	Mtb FBA inh conf	GDH-TPI counter-2	others
CC1CCN(S(=O)(=O)c2ccc3[nH]c(=O)[nH]c3c2)CC1	-4	-8	0	-2	-5	2	.	.
COc1ccccc1/C=N/NC(=S)Nc1cccnc1	-4	.	-3	3	27	0	.	.
c1nc(SSc2ncnc3nc[nH]c23)c2[nH]cnc2n1	.	.	.	-1	19	.	.	.
CN1CCN(c2ccc(CNC(=O)C3Cc4c(-c5ccc6c(c5)OCO6)ccnc4O3)cc2)CC1 (stereo not given)	.	.	.	23	-6	.	.	.
OC[C@@H]1[C@@H](c2ccc(Cl)cc2)C(c2cccc(Cl)c2)=NN1c1ccccc1	.	.	.	63*	-4	.	158*	102*
CC(=O)Nc1sc(N/N=C/c2ccc(N(C)C)cc2)nc1-c1ccc(C)cc1	.	.	-2	39*	40*	.	132*	102*
O=c1oc2c3c4c(cc2c2c1CCC2)OCCN4CCC3	-16	-2	.	97*	13	-2	79*	58*
CC(C)(CO)NC(=O)c1ccc2nc(Cc3cccc(Cl)c3)oc2c1	3	7	-3	0	3	-1	.	.
Cc1nn(-c2ccccc2)c2c1C(O)CC(C)(C)C2 (stereo not given)	2	5	-1	1	1	2	.	.
COc1ccc(-c2cc(C(=O)N/N=C(\C)c3cccnc3)c3ccccc3n2)c(OC)c1	4	7	-6	2	22	1	.	.
NC(=O)c1ccccc1NS(=O)(=O)Cc1ccccc1	-5	5	0	62*	4	3	84*	66*
Cc1cccc2cc(C#N)c(NCCCn3ccnc3)nc12	7	92	-36	39*	-3	-1	152*	139*
COc1ccc2oc(=Nc3cccc(F)c3)c(C(N)=O)cc2c1	-11	-2	-2	39*	2	-1	7	-4
CC(C)(C)c1ccc(C(=O)NCCc2ccccc2)cc1	14	5	0	27*	6	-1	111*	93*
COC(=O)c1ccc(C#Cc2ccccc2)o1	2	-1	2	58*	3	-3	49*	57*
O=c1oc2ccccc2cc1-c1cn2cccnc2n1	-22	-1	-18	29*	45*	-1	+	196*
Cc1cccc(N(CC(=O)NCC2CCCO2)C(=O)CNS(=O)(=O)c2ccc(Cl)cc2)c1 (stereo not given)	-1	3	6	0	-7	1	.	.
Cc1cc(C)c2nc(NCCCNC(=S)NCCCN(C)C)c(C#N)cc2c1	2	46	-71	58*	1	-4	52*	43*
O=S(=O)(c1ccc(Cl)c(NC(=S)N/N=C/c2ccc(O)cc2)c1)N1CCOCC1	-1	8	8	-3	27	-1	.	.
COc1ccc(Nc2cccc3ccccc23)cc1	2	99	1	10	4	2	.	.
Cc1ccc(-c2nc3c(c(=O)[nH]c(=O)n3Cc3ccccc3)n2C)o1	.	.	.	36*	8	.	98*	115*
Cc1ccc(-c2ccc(CCC(=O)O)n2CC2CCCO2)cc1 (stereo not given)	8	1	-15	41*	-1	-1	92*	60*
CCCN1C(=O)c2ccccc2NC1c1ccc(C)cc1 (stereo not given)	1	1	3	78*	3	0	5	-2
O=C1NC(c2cccc(OCc3ccccc3)c2)Nc2ccccc21 (stereo not given)	.	.	.	42*	0	.	168*	134*
COc1ccc(Oc2coc3c(CN(C)C)c(O)ccc3c2=O)cc1	3	1	-3	15	19	1	.	.
SMILES	Rv3671c inh	Mtb bLac sens	RecA intein inh	FBA Mtb inh	GDH-TPI counter-1	Mtb UGM inh	Mtb FBA inh conf	GDH-TPI counter-2	others
CCOc1ccc2c(C)cc(=O)oc2c1OCC	7	6	0	10	12	-2	.	.
COc1ccc(NS(=O)(=O)c2cccc(C(=O)O)c2)cc1S(=O)(=O)N1CCOCC1	4	-5	.	0	-3	0	.	.
Cc1cc(Cl)c2oc(C(=O)N(C)Cc3nccn3C)c(C)c2c1	.	.	-4	-1	-7	.	.	.
CC(=O)Nc1ccc(S(=O)(=O)N(C)CC(=O)N2CCN(C(=O)c3ccco3)CC2)cc1	1	-3	.	-1	-1	-1	.	.
COc1cc([N+](=O)[O-])cc(/C=N/NC(=O)c2ccc(NC(=O)c3ccc(C)cc3)cc2)c1O	.	.	1	-5	3	.	.	.
N#Cc1c(-c2ccco2)cc(C2CC2)nc1N	2	-6	-1	49*	25	4	13	-1	GDH-TPI DR=2.6*
COc1ccc(C(=O)c2ccccc2)c(O)c1	-5	8	1	1	9	1	.	.
CCCN1C(=O)c2ccccc2NC1c1ccc(OC)c(CSc2ccccn2)c1 (stereo not given)	-10	-4	1	56*	5	-1	140*	105*
CCN(CC)CCOc1ccc(-c2c(C)c3c(ccc4ccccc43)oc2=O)cc1	.	.	.	4	9	.	.	.
COC(=O)c1ccc2c(=O)sc(N3CCC(C(N)=O)CC3)nc2c1	8	-2	-41	40*	-2	0	72*	61*
O=C1CCC(C(=O)OCc2cc(=O)oc3ccc4ccccc4c23)=NN1	0	2	-2	31*	22	-2	91*	62*
COC(=O)Cc1c[nH]c2cccc(OCC(O)CN(Cc3ccccc3)C(C)C)c12 (stereo not given)	-6	-3	2	29*	-3	-2	25	25*
COc1ccc(CCNC(=O)c2ccccc2NS(=O)(=O)c2c(F)cccc2F)cc1	-1	9	2	8	1	1	.	.
CNc1cccc(-c2ccc(N3CCN(C)CC3)nc2)n1	.	.	.	54*	11	.	17	0	GDH-TPI DR=3.5*
COc1cc2c(cc1NC(=S)Nc1cccc(C)c1)oc1ccccc12	-6	77	2	87*	31*	-1	12	-4	GDH-TPI DR=>10
